Source: PubChem BioAssay (Tox21)
Results filed as inconclusive are left out. A call without a number means that no potency is given here. The source made the active and inactive calls. Unless noted, calls follow the shape of the dose curve; as a rule, active = well fitted cell-killing curve with a large enough effect in the repeat runs; inconclusive = weak or mixed curves, or effect the other way; inactive = flat fitted curve, though single readings scatter.

test system: not listed separately; assay: qHTS assay to identify small molecule agonists of the TGF-beta/Smad signaling pathway - cell viability counter screen (AID 1346829); conditions: SBE-bla HEK293T viability, CellTiter-Glo luminescence, 5 h; series mostly up to 76.8 µM; also: top concentration of the series differs between compounds; nearly all actives have a fitted effect of over 45% in size
Outline: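 Same-well cytotoxicity: CellTiter-Glo added after the 2 hr room-temperature beta-lactamase substrate step, luminescence measured 30 min later; cells had 5 hr of compound at 37 C.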

SMILES	Potency
Oc1c(Br)cc(Br)c2cccnc12	inactive
O=C1OC(OC(=O)c2cccnc2Nc2cccc(C(F)(F)F)c2)c2ccccc21 (stereo not drawn)	inactive
CCCCCCOc1cc(C)c(O)c(C)c1C	inactive
Brc1ccccc1-c1ccccc1	inactive
O[C@@H](c1cc(C(F)(F)F)nc2c(C(F)(F)F)cccc12)[C@H]1CCCCN1	inactive
CN1CCN(C2Cc3ccccc3Sc3ccc(Cl)cc32)CC1 (stereo not drawn)	inactive
CCC1(c2cnc[nH]2)Cc2ccccc2C1	inactive
CN1[C@@H]2CC[C@H]1CC(OC(=O)C(CO)c1ccccc1)C2 (stereo partly drawn)	inactive
CCCCCCCC/C=C\CCCCCCCC(=O)N(C)CC(=O)O	inactive
Nc1ccc2cc3ccc(N)cc3nc2c1	inactive
CCCCCCCCCCCC(=O)N(CC)CC	inactive
C[n+]1c2cc(N)ccc2cc2ccc(N)cc21 (tested in a mixture with another compound)	inactive
O=C(c1ccccc1)c1cc(Cl)ccc1O	inactive
C[C@@]12C(=O)OC(=O)[C@]1(C)C1CCC2O1	inactive
COc1ccc2sc(C(=O)Nc3nnn[nH]3)c(OC(C)C)c2c1	inactive
CCCCCCOc1ccc(O)cc1	inactive

SMILES	Potency
CCCCCCCC/C=C\CCCCCCCC(=O)NCc1ccc(O)c(OC)c1	inactive
CC(C)c1cccc(C(C)C)c1N1C(=O)c2ccc(O)cc2C1=O	inactive
Clc1ccccc1CN1CCc2sccc2C1	inactive
CCO[Si](CCCSSSSCCC[Si](OCC)(OCC)OCC)(OCC)OCC	inactive
CC(CN(C)C)CN1c2ccccc2CCc2ccccc21 (stereo not drawn)	inactive
CC(=O)Oc1ccc(C2(c3ccc(OC(C)=O)cc3)C(=O)Nc3ccccc32)cc1	inactive
CCN(CC)CCNc1ccc(CO)c2sc3ccccc3c(=O)c12	inactive
CCCCN(CCCC)CCC(O)c1cc2c(Cl)cc(Cl)cc2c2cc(C(F)(F)F)ccc12 (stereo not drawn)	inactive
CN(C)CCCN1c2ccccc2Sc2ccc(C(F)(F)F)cc21	inactive
CC(=O)Nc1ccc(O)cc1	inactive
CCCCCCCCCCCCCCNCCO	inactive
Cc1cccc(C)c1NC(=O)CN1CCN(CCCC(c2ccc(F)cc2)c2ccc(F)cc2)CC1	inactive
CC(O)C#CC(C)O (stereo not drawn)	inactive
C[C@]12CC[C@H]3C(=CCc4cc(O)ccc43)[C@@H]1CCC2=O	inactive
O=Nc1ccc(NO)cc1	inactive

test system: not listed separately; assay: qHTS assay to identify small molecule agonists of the TGF-beta/Smad signaling pathway (AID 1346859; active = well fitted activation curve with a large enough effect in the signal ratio in the repeat runs, not every such curve was filed as active; the % refers to the signal ratio); conditions: SBE-bla HEK293T, TGF-beta/Smad beta-lactamase reporter, 5 h; series mostly up to 76.8 µM
Outline: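 SBE-bla HEK 293T, 4,000 cells/well, plated o/n; cpd in DMSO, 5 hr, 37 C/5% CO2; B/G FRET substrate 2 hr RT; ex 405, em 460/530 nm.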

SMILES	Potency
Oc1c(Br)cc(Br)c2cccnc12	inactive
O=C1OC(OC(=O)c2cccnc2Nc2cccc(C(F)(F)F)c2)c2ccccc21 (stereo not drawn)	inactive
CCCCCCOc1cc(C)c(O)c(C)c1C	inactive
Brc1ccccc1-c1ccccc1	inactive
O[C@@H](c1cc(C(F)(F)F)nc2c(C(F)(F)F)cccc12)[C@H]1CCCCN1	inactive
CN1CCN(C2Cc3ccccc3Sc3ccc(Cl)cc32)CC1 (stereo not drawn)	inactive
N#CSCSc1nc2ccccc2s1	inactive
CCC1(c2cnc[nH]2)Cc2ccccc2C1	inactive
CN1[C@@H]2CC[C@H]1CC(OC(=O)C(CO)c1ccccc1)C2 (stereo partly drawn)	inactive
CCCCCCCC/C=C\CCCCCCCC(=O)N(C)CC(=O)O	inactive
CCCCCCCCCCCC(=O)N(CC)CC	inactive
O=C(c1ccccc1)c1cc(Cl)ccc1O	inactive
C[C@@]12C(=O)OC(=O)[C@]1(C)C1CCC2O1	inactive
CCCCCCOc1ccc(O)cc1	inactive
CCCCCCCC/C=C\CCCCCCCC(=O)NCc1ccc(O)c(OC)c1	inactive
CCCCCCCCCCOCC(O)CN (stereo not drawn)	inactive
CC(=O)Oc1ccc(C2(c3ccc(OC(C)=O)cc3)C(=O)Nc3ccccc32)cc1	inactive
CCN(CC)CCNc1ccc(CO)c2sc3ccccc3c(=O)c12	inactive
CCCCN(CCCC)CCC(O)c1cc2c(Cl)cc(Cl)cc2c2cc(C(F)(F)F)ccc12 (stereo not drawn)	inactive
CCCCCCCCCCCCCCNCCO	inactive
Cc1cccc(C)c1NC(=O)CN1CCN(CCCC(c2ccc(F)cc2)c2ccc(F)cc2)CC1	inactive
CC(O)C#CC(C)O (stereo not drawn)	inactive
C[C@]12CC[C@H]3C(=CCc4cc(O)ccc43)[C@@H]1CCC2=O	inactive
O=Nc1ccc(NO)cc1	inactive

biological target: Thyrotropin-releasing hormone receptor (Homo sapiens) (UniProt P34981); assay: qHTS assay to identify small molecule antagonists of the thyrotropin-releasing hormone receptor (TRHR) signaling pathway (AID 1346877; active = well fitted inhibition curve with a large enough effect in the repeat runs, not every such curve was filed as active; also: potency is read from the fitted curve at half-maximal effect); conditions: TRHR-HEK293, TRH-induced calcium fluorescence, antagonist mode; series mostly up to 51.3 µM
Sequence (P34981 whole entry, looked up): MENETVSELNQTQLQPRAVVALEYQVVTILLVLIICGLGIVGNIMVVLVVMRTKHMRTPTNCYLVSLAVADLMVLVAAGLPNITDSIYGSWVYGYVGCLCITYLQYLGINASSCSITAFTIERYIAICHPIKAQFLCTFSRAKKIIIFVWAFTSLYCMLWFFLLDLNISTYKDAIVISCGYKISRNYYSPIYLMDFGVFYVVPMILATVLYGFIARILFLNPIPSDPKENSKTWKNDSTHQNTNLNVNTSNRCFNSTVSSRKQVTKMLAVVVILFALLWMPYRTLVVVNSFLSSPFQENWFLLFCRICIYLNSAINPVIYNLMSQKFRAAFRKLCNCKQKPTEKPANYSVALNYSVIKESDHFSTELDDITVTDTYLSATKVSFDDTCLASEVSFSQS
Outline: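 Calcium signal in dye-loaded TRHR/HEK293 cells; compounds added 5 min before TRH (1 nM final); fluorescence monitored 3 min at 1 s steps.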

SMILES	Potency
CCCCCCOc1cc(C)c(O)c(C)c1C	inactive
O[C@@H](c1cc(C(F)(F)F)nc2c(C(F)(F)F)cccc12)[C@H]1CCCCN1	inactive
CN1CCN(C2Cc3ccccc3Sc3ccc(Cl)cc32)CC1 (stereo not drawn)	inactive
CCC1(c2cnc[nH]2)Cc2ccccc2C1	inactive
CCCCCCCC/C=C\CCCCCCCC(=O)N(C)CC(=O)O	inactive
Nc1ccc2cc3ccc(N)cc3nc2c1	33.8 µM (active)
O=C1c2c(O)ccc(O)c2C(=O)c2c(NCCNCCO)ccc(NCCNCCO)c21	inactive
CCCCCCCCCCCC(=O)N(CC)CC	inactive
C[n+]1c2cc(N)ccc2cc2ccc(N)cc21 (tested in a mixture with another compound)	inactive
O=C(c1ccccc1)c1cc(Cl)ccc1O	inactive
C[C@@]12C(=O)OC(=O)[C@]1(C)C1CCC2O1	inactive
CCCCCCOc1ccc(O)cc1	inactive
CC(C)c1cccc(C(C)C)c1N1C(=O)c2ccc(O)cc2C1=O	inactive
Clc1ccccc1CN1CCc2sccc2C1	inactive
CC(CN(C)C)CN1c2ccccc2CCc2ccccc21 (stereo not drawn)	inactive
CCCCCCCCCCOCC(O)CN (stereo not drawn)	inactive
CCN(CC)c1ccc(N)cc1	inactive
CCN(CC)CCNc1ccc(CO)c2sc3ccccc3c(=O)c12	inactive
CC(=O)Nc1ccc(O)cc1	inactive
Cc1cccc(C)c1NC(=O)CN1CCN(CCCC(c2ccc(F)cc2)c2ccc(F)cc2)CC1	inactive
CC(O)C#CC(C)O (stereo not drawn)	inactive
C[C@]12CC[C@H]3C(=CCc4cc(O)ccc43)[C@@H]1CCC2=O	inactive
O=Nc1ccc(NO)cc1	inactive
